The full ranking holds about 39,000 sequences; the median of “fluorescence intensity (a.u.)” is about 4,300, and the highest 2% start at about 39,000. The entries come from a sample that favours the highest values as a whole.

For this test, the target named is T1, OsSMF1 (Oryza sativa, UniProt Q6ZLB0 1-436).
T1 sequence: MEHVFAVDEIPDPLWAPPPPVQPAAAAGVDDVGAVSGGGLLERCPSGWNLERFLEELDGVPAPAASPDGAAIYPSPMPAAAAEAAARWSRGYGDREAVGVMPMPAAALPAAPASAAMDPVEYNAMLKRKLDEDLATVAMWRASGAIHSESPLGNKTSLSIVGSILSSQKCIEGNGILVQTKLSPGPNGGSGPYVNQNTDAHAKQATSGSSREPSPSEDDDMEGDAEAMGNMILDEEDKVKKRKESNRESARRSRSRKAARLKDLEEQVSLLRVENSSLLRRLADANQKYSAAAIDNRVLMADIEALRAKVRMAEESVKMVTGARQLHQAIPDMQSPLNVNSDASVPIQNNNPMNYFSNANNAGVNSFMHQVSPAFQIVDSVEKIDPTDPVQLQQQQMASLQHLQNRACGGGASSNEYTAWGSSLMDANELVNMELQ
The experiment in a line: protein-binding microarray (RPBM); PBS, 2% BSA, 51.3 ng/ul salmon testes DNA, 50 uM zinc acetate, 200 nM TF, 25 C, 1 h; high values mean tight binding. As to conditions: protein: recombinant; tags: N-terminal polyhistidine and DsRed monomer fusion (pET32a); chain copies: 2; label: CyDye5-dUTP incorporated in the synthesized complementary strand; 3' TTTTT single-stranded linker to array surface; dsDNA, one strand shown. A digest of the protocol:
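Binding signal is reported as fluorescence intensity per feature (arbitrary units) from an Axon 4000B scanner. Incubation used 200 nM of each Ni–NTA-purified, N-terminally polyhistidine- and DsRed-fused transcription factor from E. coli BL21-CodonPlus on a double-stranded custom Agilent array for 1 h at 25 °C, with 50 µM zinc acetate in the buffer, followed by washing.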
With “GGAAAGGCGCCACGTAATAAATAGAAACAGACTCAGCACTCGGAGTCACCTAGTGCAG”, the binding signal was 6760 fluorescence intensity (a.u.).
To “GTTTTGGAGGGCGGTTTTGCTGACGTGGCGCTGACATGGCCGGAGTCACCTAGTGCAG” belongs 32800 fluorescence intensity (a.u.); to “GTTGTCAGTTGGATAGAACCAGTCCAGGAACGTGTGGCCCCGGAGTCACCTAGTGCAG”, 3240 fluorescence intensity (a.u.).
Next, “TTGTGATGTCCACGTATTCAGGATTAGACCACAGGCCCGGCGGAGTCACCTAGTGCAG”: 8170 fluorescence intensity (a.u.).
Consider “CAGCTACAGGACGGCAGTACCCAGTACACGCACGCGTACCCGGAGTCACCTAGTGCAG”, for which the binding signal is 3640 fluorescence intensity (a.u.).
To “GGAATAAATTATTTATCATTGGACCTACATGTCATGGACACGGAGTCACCTAGTGCAG” belongs 3950 fluorescence intensity (a.u.).
To “CCGTCGCCGGCGGCGGATCGGCCCCACATCACCTCGGCCTCGGAGTCACCTAGTGCAG” belongs 3250 fluorescence intensity (a.u.); to “GAATCTACTGGGCATTTCGTCAAACAGCTCATCTGCGCCCCGGAGTCACCTAGTGCAG”, 3590 fluorescence intensity (a.u.).
To “CCACCGGAAACAGGGAAGAAGAGGGGTCGAGAAAGGGGAGCGGAGTCACCTAGTGCAG” belongs 4020 fluorescence intensity (a.u.); to “GTATTGCTGCTGTGATGGAACAAGCTCAGCAGGGTGACATCGGAGTCACCTAGTGCAG”, 3290 fluorescence intensity (a.u.).
Take “TTCTATAGAAGCTTTCTCTCTTAAAACTCTACCAAAATTTCGGAGTCACCTAGTGCAG”: the binding signal is 24000 fluorescence intensity (a.u.).
Next, “CTTGTGGCCGGCGCAGCCGCCGCACCCCTCCGACGTGTTCCGGAGTCACCTAGTGCAG”: 5380 fluorescence intensity (a.u.); “GCCGTTAGTGCCACGTGGCGCCTTCCCATTCGACCGCCGCCGGAGTCACCTAGTGCAG”: 37400 fluorescence intensity (a.u.); “GTAAATTTCATAAAATCCCACGTATTATGATTCAAATTGCCGGAGTCACCTAGTGCAG”: 5110 fluorescence intensity (a.u.).
Take “ATGGCGCGCCGCCACGTCACCCCGACTCGCCACGTCAGCACGGAGTCACCTAGTGCAG”: the binding signal was 65500 fluorescence intensity (a.u.).
Next, “AGTGGTGGAGAAGGAGAGGAGAGGCAGAGAGAATGAGGAGCGGAGTCACCTAGTGCAG”: 3240 fluorescence intensity (a.u.); “CCGTTGCCGCGCCGTGGACCGACAGCCACTGACGTCACCCCGGAGTCACCTAGTGCAG”: 18600 fluorescence intensity (a.u.).
Next, “GCGTGGAGTGGAGAGTGGAGAGGCATGGGAGGCATGGCAGCGGAGTCACCTAGTGCAG”: 42900 fluorescence intensity (a.u.); “ACTTGCCACGGTGCCGCCTAACAGGCAGCCGTACCTGCCTCGGAGTCACCTAGTGCAG”: 3320 fluorescence intensity (a.u.); “ATCAACAACTGTATTTAAAATGGGACGAATAGAGTAAATGCGGAGTCACCTAGTGCAG”: 20200 fluorescence intensity (a.u.).
Turning to “AACATCATATATTGATGATTATTTGCTGCATAAGGAGATGCGGAGTCACCTAGTGCAG”, the binding signal is 4070 fluorescence intensity (a.u.).
“CGTAAGCGCCACGTTAATGCCACGTGGGGCGAAGACCTAGCGGAGTCACCTAGTGCAG”: the binding signal was 15100 fluorescence intensity (a.u.).
Next, “TTGGTAGGTTCGACCTACTAGATTGTTGTTGATAATATAACGGAGTCACCTAGTGCAG”: 51700 fluorescence intensity (a.u.); “GCCGATTGCAATTTCGTCATCACTGCGGTTAGGATTACACCGGAGTCACCTAGTGCAG”: 4340 fluorescence intensity (a.u.); “TAGTTATAAAGCACTGTAATTTTAGTTATAAATACAACATCGGAGTCACCTAGTGCAG”: 3260 fluorescence intensity (a.u.).
Next, “AAGAGAAAATTCAAGAAATATCATTACCAAAGTCCAAGAACGGAGTCACCTAGTGCAG”: 52800 fluorescence intensity (a.u.).
To “CTAATATATTGACGTGTAATTCTTTTGTGTGTTTGTGAAACGGAGTCACCTAGTGCAG” belongs 6530 fluorescence intensity (a.u.); to “AGTTGGCGTGGATGGCCACGATTCTGGACCCGGGGTTGCCCGGAGTCACCTAGTGCAG”, 3600 fluorescence intensity (a.u.); to “CAGCCGGGCCCACGTGTCAGTGAGTGCGTGACGCGTCAGCCGGAGTCACCTAGTGCAG”, 15200 fluorescence intensity (a.u.).
With “CGCTCGACTTCTCTTCTCTCATACACGTGTCATTAAATTTCGGAGTCACCTAGTGCAG”, the binding signal is 8480 fluorescence intensity (a.u.).
To “TTAAATTTGAAACAGTTTGACTTTGACCAGTCAAAGTCTTCGGAGTCACCTAGTGCAG” belongs 8060 fluorescence intensity (a.u.).
Next, “AATATGGATTATTACCAAGAATTTATCCGTTGTTTTGCTACGGAGTCACCTAGTGCAG”: 40700 fluorescence intensity (a.u.); “CGCCCACCTATCTTACCACTGACACATTGGCCCCACCACCCGGAGTCACCTAGTGCAG”: 4120 fluorescence intensity (a.u.); “TTGAGTCAGTAGTGTTGACAACGGTCAAGGTGCCACGTCACGGAGTCACCTAGTGCAG”: 26100 fluorescence intensity (a.u.).
To “CGATATACGTACACATGTGACATGACGTAATTTTACATCCCGGAGTCACCTAGTGCAG” belongs 4320 fluorescence intensity (a.u.).
For “TTACTACACGGATCGCGGTCACGTCACGTGGTCCATAGTCCGGAGTCACCTAGTGCAG”, the binding signal is 6690 fluorescence intensity (a.u.).
Next, “GGCCGCTGATCTACGTGGCGGCAGTTCGGTACAGGTGGTGCGGAGTCACCTAGTGCAG”: 10500 fluorescence intensity (a.u.); “TGAACATGCCCATTGTTACTCATTCCTAATACTATAGGAACGGAGTCACCTAGTGCAG”: 42200 fluorescence intensity (a.u.).
Turning to “GGTGATTGCATTTGCTGATGTCAGGTATGCCTATTATATTCGGAGTCACCTAGTGCAG”, the binding signal is 14700 fluorescence intensity (a.u.).
To “AAACTTATTTGGCCATGGTGTCATCGGGGTTGGCGTTTAGCGGAGTCACCTAGTGCAG” belongs 3860 fluorescence intensity (a.u.); to “CGGAGGGAGTATAAAAGAACAATACTTCTATAAATTTTGTCGGAGTCACCTAGTGCAG”, 40300 fluorescence intensity (a.u.); to “TTTGATGGTGGTTTTGGCTGACGTGGCACCTACATGGCATCGGAGTCACCTAGTGCAG”, 42900 fluorescence intensity (a.u.).
To “TCCAGGGAGCCGCGGTGGCATATGTTGCTGACATGTTTTCCGGAGTCACCTAGTGCAG” belongs 5340 fluorescence intensity (a.u.); to “CACAGTCGACGACACCCTCCATCTCCGTCCCTCCCACTCCCGGAGTCACCTAGTGCAG”, 7160 fluorescence intensity (a.u.).

Source of the values: article PMC7819943, “Rice protein-binding microarrays: a tool to detect cis-acting elements near promoter regions in rice”.
